Rows were chosen to be rich in hits. Some 2.9% of all compounds tested hit in one or more screens of this group.
SMARCA2 act: increases SMARCA2 function in MMTV reporter cells. MG213 cells, MMTV-luciferase reporter, dexamethasone, overnight. activation, % at 9.1 µM. 370,000 tested, 1% active. AID 652017; in the data active means activation above about 7.8%
proKLK7 act: activates the human kallikrein-7 zymogen. P49862. purified proKLK7, EDANS-DABCYL substrate fluorescence; 100% is mature enzyme control, 0% vehicle. activation, % at 7 µM. 370,000 tested, 0.9% active;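 active means activation above the mean of all tested compounds plus 3 SD, computed per campaign excluding outliers beyond control limits, cut at about 13% in these data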
Target sequence (P49862 whole entry, looked up): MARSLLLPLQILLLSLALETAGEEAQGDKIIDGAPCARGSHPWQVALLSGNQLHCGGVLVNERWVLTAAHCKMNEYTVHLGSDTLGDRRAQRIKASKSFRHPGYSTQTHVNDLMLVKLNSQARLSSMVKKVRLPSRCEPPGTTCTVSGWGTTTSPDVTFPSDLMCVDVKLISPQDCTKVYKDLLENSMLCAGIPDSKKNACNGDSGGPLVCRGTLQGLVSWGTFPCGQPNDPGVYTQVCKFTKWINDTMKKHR
FAS TE block: blocks the thioesterase domain of human fatty acid synthase. P49327. recombinant FAS-TE, OMFH fluorogenic substrate, fluorescence endpoint. inhibition, % at 15 µM. 360,000 tested, 0.67% active. AID 602261;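 active means compounds whose normalised, plate-corrected inhibition of enzyme fluorescence in the single-dose primary screen is 50% or more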
FXN GAA850 act: frataxin GAA850 promoter activation. HEK293 lucGAA850 FXN promoter luciferase reporter, 24 h; percent of 10 µM SAHA response. activation, % at 6 µM. 360,000 tested, 0.56% active. AID 540364;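 active means activation above the average of all compounds screened plus 3 SD, cutoff fixed separately per campaign, cut at about 7.5% in these data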
SMARCA2 act conf: SMARCA2 activation, confirmation screen; shares compounds with SMARCA2 act; AID 652260; 3,500 tested, 30% active; MG213 cells, MMTV-luciferase with dexamethasone, luminescence, overnight; MG213 cells expressing E1A, Rb sequestered; DMSO wells 0%, reference activator 100%; activation, % at 9.1 µM;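 active means activation above its plate's cutoff, the mean activation of tested wells plus 3 SD, cut at about 7.9% in these data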
VP16 Luc act: GAL4-VP16 reporter activation counter-screen. AID 686939. 3,500 tested, 41% active. shares compounds with SMARCA2 act. activation, % at 9.1 µM. HEK293 GAL4-VP16 pG5luc reporter, luciferase luminescence; scaled: DMSO wells 0%, SAHA wells 100%;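 active means activation above the solvent-only control well mean plus 3 SD, averaged across control plates, cut at about 5.2% in these data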
Hits are given with their value; n = inactive; x = no result shown.

SMILES | SMARCA2 act | proKLK7 act | FAS TE block | FXN GAA850 act | SMARCA2 act conf | VP16 Luc act
O=C(Nc1ccc(CN2CCOCC2)cc1)c1cccs1 | 8.5 | n | n | n | n | n
COc1cccc(C(=O)Nc2ccc3[nH]ncc3c2)c1 | 9.4 | n | n | n | 8.9 | 15
COc1cc(F)ccc1-c1csc(C(C)(O)c2ccc(F)c(F)c2)n1 (centres undefined) | 9.1 | n | n | n | n | n
COC(=O)CSc1nc(C)c(C(=O)Nc2ccccc2C)c(-c2ccc(Cl)cc2)c1C#N | n | n | n | n | x | x
CC(=O)Nc1ccc2nc(NC(=O)c3cccs3)sc2c1 | 9.1 | n | n | n | 8.7 | 9.8
CC(=O)C1=C(S(=O)(=O)c2ccc(C)cc2)CS(=O)(=O)C1 | 9.1 | n | n | n | 15 | n
CC(C)(C)OC(=O)NCCCC[C@H](NC(=O)c1nc[nH]c1C(=O)NCc1ccc(CNC(=O)OC(C)(C)C)cc1)C(=O)OC(C)(C)C | n | n | n | n | x | x
COc1ccc(-c2nc(-c3ccc(C(=O)O)cc3)no2)cc1 | 8.4 | n | n | n | 8.4 | 15
O=S(=O)(NNc1ccc(Cl)nn1)c1ccc(F)cc1 | 8.4 | n | n | n | n | n
Cc1c(C)c2c(OCC(=O)NCC(O)c3ccccc3)cc3c(c2oc1=O)CCC(C)(C)O3 (centres undefined) | n | n | n | n | x | x
CC(=O)NNC(=O)c1nc(-c2ccccc2)c(C)o1 | n | n | n | n | x | x
COc1ccc(CCNc2nc3ccccc3n3nnnc23)cc1OC | 18 | n | n | n | n | n
O=C(O)CCNS(=O)(=O)c1cccc2nsnc12 | n | n | n | n | x | x
Cc1cc(Br)ccc1OCC(=O)NNC(=O)Cc1ccccc1 | 8.9 | n | n | n | n | n
COc1ccc(CCNC(=O)c2cccn2C)cc1 | 8.3 | n | n | n | n | 9.7
Cc1nn2c(-c3ccccc3)ccnc2c1-c1ccccc1 | n | n | n | n | x | x
COc1ccc(OCc2cc(C(=O)N3CCCCCCC3)no2)c(Cl)c1 | n | n | n | n | x | x
Cc1ccc(C(=O)NCCc2nc3ccccc3[nH]2)cc1[N+](=O)[O-] | 8.6 | n | n | n | n | n
Cc1ccc(NC2=CC(=O)CC(c3ccco3)C2)c(N)c1 (centres undefined) | n | n | n | n | x | x
O=C(NCCc1nnc2ccccn12)c1cccs1 | n | n | n | n | x | x
Cc1ccc2nc(-c3ccc(SCC(=O)N4CCc5ccccc54)nc3)[nH]c2c1 | 9.1 | n | n | n | 12.1 | 12.9
Cc1cc2nc3c(nc2cc1C)CCCC3 | n | n | n | n | x | x
O=C(O)c1cccc(Nc2ccnc(Nc3cccc(C(=O)O)c3)n2)c1 | 8.0 | n | n | n | n | n
Cc1ccc(C(=O)NCCCc2ccccc2)c(C)c1 | 10 | n | n | n | 13 | 8.5
CC(C)C(Cl)=NOC(=O)Nc1ccc(F)cc1 | 43 | n | n | n | n | n
SMILES | SMARCA2 act | proKLK7 act | FAS TE block | FXN GAA850 act | SMARCA2 act conf | VP16 Luc act
COc1cccc(-c2nc(-c3ccccc3)no2)c1 | 8.8 | n | n | n | 8.4 | 14
COc1ccc(-n2c(SCC3CNC(=O)O3)nnc2-c2ccc(Cl)cc2)cc1 (centres undefined) | 11.7 | n | n | n | n | n
CCCOc1cccc(/C=N/NC(=O)c2csc(C)c2C)c1 | 12.7 | n | n | n | n | n
COc1ccc(-n2c(O)c(C=NCc3ccccn3)c3ccccc3c2=O)c(OC)c1 | n | n | n | n | x | x
CCc1ccc(CN(C)C(=O)c2cccc(S(=O)(=O)Nc3ccccc3OC)c2)cc1 | n | n | n | n | x | x
NNC(=O)c1nnsc1-c1csnn1 | 9.1 | n | n | n | n | n
COc1ccc(N=C2S/C(=C\c3cc(C)n(C)c3C)C(=O)N2CC(C)C)cc1 | n | n | n | n | x | x
CCc1ccc(NC(=O)Cn2nc(C(=O)O)c3ccccc3c2=O)cc1 | n | n | n | n | x | x
CCC(=O)c1ccc(N2CCN(C(=O)COc3ccccc3F)CC2)c(F)c1 | n | n | n | n | x | x
O=C(N/C(=C/c1cccc(Br)c1)c1nc(=S)[nH][nH]1)c1ccccc1 | n | n | n | n | x | x
O=C(C1CCCO1)N1CCN(S(=O)(=O)c2ccc(F)cc2)CC1 (centres undefined) | n | n | n | n | x | x
CCOC(=O)c1ccc2[nH]c3c(c2c1)CCCC3 | 12.6 | n | n | n | n | 8.9

Screening results as filed in PubChem BioAssay.
